Counter-ions that a name gives are not always drawn.
Key:
Settings in all cases: incubation time: 27 h, anaerobic, 37 °C;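 for the amine columns active = adjusted P below 0.05 in both replicates with a change the same way and a mean fold change under 0.8 or over 1.25; inactive = the rest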
[1] = test system: Clostridium sporogenes DSM 1664; experiment: growth (OD595) fold change vs plate DMSO controls (fold change (ratio)); higher = more growth
Outline: (§1)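 Anaerobic mGAM cultures in 96-well plates were grown for 27 h at 37 °C, and absorbance was then read at 595 nm. After blank and compound background correction with 20 µM compound solutions in water, a calibration factor of 5 gave OD. Growth is the fold change relative to the median of each plate's DMSO controls. Values are means of 2 biological replicates, with fold changes above 1.5 set to NA.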

Escherichia coli IAI1 [2] = experiment: as above
Outline: as §1

[3] = test system: Klebsiella aerogenes DSM 30053; experiment: as above
Outline: as §1

[4] = test system: Klebsiella aerogenes DSM 30053; experiment: fold change of Histamine concentration vs plate DMSO controls (fold change (ratio)); higher = more amine produced, active = hit call of the paper (significant change in both replicates, either direction)
Outline: (§2)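 Using LC–triple-quadrupole MS with dynamic MRM, amines were quantified against external calibration curves and corrected for drift within each batch. Samples were whole anaerobic mGAM cultures of four gut strains, grown 27 h at 37 °C from OD 0.1 before 1:1 dilution, extracted with cold acetonitrile/methanol containing 0.1% formic acid and centrifuged. Compounds were present at 20 µM final (sweeteners at 50 µM final). The numbers are fold changes versus plate DMSO controls, each the mean of 2 biological replicates.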

[5] = test system: Clostridium sporogenes DSM 1664; experiment: fold change of Tryptamine concentration vs plate DMSO controls (fold change (ratio)); higher = more amine produced, active = hit call of the paper (significant change in both replicates, either direction)
Outline: as §2

[6] = test system: Ruminococcus gnavus DSM 108212; experiment: as above
Outline: as §2

Escherichia coli IAI1 [7] = experiment: fold change of Putrescine concentration vs plate DMSO controls (fold change (ratio)); higher = more amine produced, active = hit call of the paper (significant change in both replicates, either direction)
Outline: as §2

[8] = test system: Klebsiella aerogenes DSM 30053; experiment: as above
Outline: as §2

Escherichia coli IAI1 [9] = experiment: fold change of Cadaverine concentration vs plate DMSO controls (fold change (ratio)); higher = more amine produced, active = hit call of the paper (significant change in both replicates, either direction)
Outline: as §2

[10] = test system: Klebsiella aerogenes DSM 30053; experiment: as above
Outline: as §2

[11] = test system: Ruminococcus gnavus DSM 108212; experiment: fold change of 2-Phenylethylamine concentration vs plate DMSO controls (fold change (ratio)); higher = more amine produced, active = hit call of the paper (significant change in both replicates, either direction)
Outline: as §2

[12] = test system: Ruminococcus gnavus DSM 108212; experiment: growth (OD595) fold change vs plate DMSO controls (fold change (ratio)); higher = more growth
Outline: as §1

Cc1cc(C(C)(C)CC(C)(C)C)ccc1OCCOCC[N+](C)(C)Cc1ccccc1 [Methyl benzethonium chloride] (20 µM)
growth [1]: 0.896 | growth (Escherichia coli IAI1 [2]): 1.13 | growth [3]: 1.04 | fold change of Histamine concentration [4]: 1.11 (inactive) | fold change of Tryptamine concentration [5]: 0.948 (inactive) | fold change of Tryptamine concentration [6]: 0.726 (active) | fold change of Putrescine concentration (Escherichia coli IAI1 [7]): 1.05 (inactive) | fold change of Putrescine concentration [8]: 1.01 (inactive) | fold change of Cadaverine concentration (Escherichia coli IAI1 [9]): 1.04 (inactive) | fold change of Cadaverine concentration [10]: 0.985 (inactive) | fold change of 2-Phenylethylamine concentration [11]: 0.803 (inactive)

CS(=O)(=O)c1ccc([C@@H](O)[C@@H](CO)NC(=O)C(Cl)Cl)cc1 [Thiamphenicol] (20 µM)
growth [1]: 0.937 | growth (Escherichia coli IAI1 [2]): 0.551 | growth [3]: 0.468 | growth [12]: 0.18 | fold change of Histamine concentration [4]: 0.0658 (active) | fold change of Tryptamine concentration [5]: 0.738 (active) | fold change of Tryptamine concentration [6]: 0.141 (active) | fold change of Putrescine concentration (Escherichia coli IAI1 [7]): 0.321 (active) | fold change of Putrescine concentration [8]: 0.426 (active) | fold change of Cadaverine concentration (Escherichia coli IAI1 [9]): 1.17 (inactive) | fold change of Cadaverine concentration [10]: 0.957 (inactive) | fold change of 2-Phenylethylamine concentration [11]: 0.145 (active)

CCCCC(=O)O[C@H]1CC[C@H]2[C@@H]3CCc4cc(O)ccc4[C@H]3CC[C@]12C [Estradiol Valerate] (20 µM)
growth [1]: 0.581 | growth (Escherichia coli IAI1 [2]): 0.995 | growth [3]: 0.996 | growth [12]: 1.05 | fold change of Histamine concentration [4]: 0.898 (inactive) | fold change of Tryptamine concentration [5]: 0.24 (active) | fold change of Tryptamine concentration [6]: 1 (inactive) | fold change of Putrescine concentration (Escherichia coli IAI1 [7]): 0.88 (inactive) | fold change of Putrescine concentration [8]: 0.925 (inactive) | fold change of Cadaverine concentration (Escherichia coli IAI1 [9]): 0.926 (inactive) | fold change of Cadaverine concentration [10]: 1.05 (inactive) | fold change of 2-Phenylethylamine concentration [11]: 0.953 (inactive)

O=C(O)[C@H]1/C(=C/CO)O[C@@H]2CC(=O)N21 [Clavulanate potassium salt] (20 µM)
growth [1]: 0.883 | growth (Escherichia coli IAI1 [2]): 1.01 | growth [3]: 0.977 | fold change of Histamine concentration [4]: 1.02 (inactive) | fold change of Tryptamine concentration [5]: 1.01 (inactive) | fold change of Tryptamine concentration [6]: 0.997 (inactive) | fold change of Putrescine concentration (Escherichia coli IAI1 [7]): 0.96 (inactive) | fold change of Putrescine concentration [8]: 1 (inactive) | fold change of Cadaverine concentration (Escherichia coli IAI1 [9]): 1.05 (inactive) | fold change of Cadaverine concentration [10]: 0.998 (inactive) | fold change of 2-Phenylethylamine concentration [11]: 1.02 (inactive)

CC(C)(O/N=C(\C(=O)N[C@@H]1C(=O)N2C(C(=O)[O-])=C(C[n+]3ccccc3)CS[C@H]12)c1csc(N)n1)C(=O)O [Ceftazidime pentahydrate] (20 µM)
growth [1]: 0.781 | growth (Escherichia coli IAI1 [2]): 0.132 | growth [3]: 0.595 | fold change of Histamine concentration [4]: 1.18 (inactive) | fold change of Tryptamine concentration [5]: 1.04 (inactive) | fold change of Tryptamine concentration [6]: 0.877 (inactive) | fold change of Putrescine concentration (Escherichia coli IAI1 [7]): 2.08 (active) | fold change of Putrescine concentration [8]: 0.905 (inactive) | fold change of Cadaverine concentration (Escherichia coli IAI1 [9]): 2.09 (active) | fold change of Cadaverine concentration [10]: 1.16 (inactive) | fold change of 2-Phenylethylamine concentration [11]: 0.865 (inactive)

Clc1cc(Cl)c(OCC#CI)cc1Cl [Haloprogin] (20 µM)
growth [1]: 0.986 | growth (Escherichia coli IAI1 [2]): 0.942 | growth [3]: 0.967 | fold change of Histamine concentration [4]: 1.01 (inactive) | fold change of Tryptamine concentration [5]: 0.977 (inactive) | fold change of Tryptamine concentration [6]: 0.777 (inactive) | fold change of Putrescine concentration (Escherichia coli IAI1 [7]): 1.09 (inactive) | fold change of Putrescine concentration [8]: 0.953 (inactive) | fold change of Cadaverine concentration (Escherichia coli IAI1 [9]): 1.04 (inactive) | fold change of Cadaverine concentration [10]: 0.987 (inactive) | fold change of 2-Phenylethylamine concentration [11]: 0.861 (inactive)

COC1=CC(=O)C[C@@H](C)[C@]12Oc1c(Cl)c(OC)cc(OC)c1C2=O [Griseofulvin] (20 µM)
growth [1]: 0.993 | growth (Escherichia coli IAI1 [2]): 1.02 | growth [3]: 0.922 | growth [12]: 0.915 | fold change of Histamine concentration [4]: 1.02 (inactive) | fold change of Tryptamine concentration [5]: 1.03 (inactive) | fold change of Tryptamine concentration [6]: 0.993 (inactive) | fold change of Putrescine concentration (Escherichia coli IAI1 [7]): 1.01 (inactive) | fold change of Putrescine concentration [8]: 0.989 (inactive) | fold change of Cadaverine concentration (Escherichia coli IAI1 [9]): 1.03 (inactive) | fold change of Cadaverine concentration [10]: 0.999 (inactive) | fold change of 2-Phenylethylamine concentration [11]: 0.98 (inactive)

Clc1ccc(Nc2nnc(Cc3ccncc3)c3ccccc23)cc1 [Vatalanib] (20 µM)
growth [1]: 1.06 | growth (Escherichia coli IAI1 [2]): 1.19 | growth [3]: 1.08 | fold change of Histamine concentration [4]: 0.91 (inactive) | fold change of Tryptamine concentration [5]: 1.12 (inactive) | fold change of Tryptamine concentration [6]: 1.02 (inactive) | fold change of Putrescine concentration (Escherichia coli IAI1 [7]): 1.17 (inactive) | fold change of Putrescine concentration [8]: 0.942 (inactive) | fold change of Cadaverine concentration (Escherichia coli IAI1 [9]): 0.945 (inactive) | fold change of Cadaverine concentration [10]: 1.02 (inactive) | fold change of 2-Phenylethylamine concentration [11]: 1.01 (inactive)

CC1COc2c(N3CCN(C)CC3)c(F)cc3c(=O)c(C(=O)O)cn1c23 (configuration not stated) [Ofloxacin] (20 µM)
growth [1]: 0.0346 | growth (Escherichia coli IAI1 [2]): 0.0388 | growth [3]: 0.256 | fold change of Histamine concentration [4]: 0.09 (active) | fold change of Tryptamine concentration [5]: 0.0354 (active) | fold change of Tryptamine concentration [6]: 0.997 (inactive) | fold change of Putrescine concentration (Escherichia coli IAI1 [7]): 0.809 (inactive) | fold change of Putrescine concentration [8]: 0.653 (active) | fold change of Cadaverine concentration (Escherichia coli IAI1 [9]): 0.187 (active) | fold change of Cadaverine concentration [10]: 0.961 (inactive) | fold change of 2-Phenylethylamine concentration [11]: 1.06 (inactive)

CC[N+](C)(CC)CCC[n+]1c(-c2ccccc2)c2cc(N)ccc2c2ccc(N)cc21 [Propidium iodide] (20 µM)
growth [1]: 1.18 | growth (Escherichia coli IAI1 [2]): 1.07 | growth [3]: 1.08 | fold change of Histamine concentration [4]: 1.07 (inactive) | fold change of Tryptamine concentration [5]: 1.07 (inactive) | fold change of Tryptamine concentration [6]: 1.05 (inactive) | fold change of Putrescine concentration (Escherichia coli IAI1 [7]): 0.99 (inactive) | fold change of Putrescine concentration [8]: 1 (inactive) | fold change of Cadaverine concentration (Escherichia coli IAI1 [9]): 1 (inactive) | fold change of Cadaverine concentration [10]: 0.999 (inactive) | fold change of 2-Phenylethylamine concentration [11]: 1.08 (inactive)

O=C(CCCN1CC=C(n2c(=O)[nH]c3ccccc32)CC1)c1ccc(F)cc1 [Droperidol] (20 µM)
growth [1]: 1.02 | growth (Escherichia coli IAI1 [2]): 0.959 | growth [3]: 1.02 | growth [12]: 0.835 | fold change of Histamine concentration [4]: 0.994 (inactive) | fold change of Tryptamine concentration [5]: 0.988 (inactive) | fold change of Tryptamine concentration [6]: 0.963 (inactive) | fold change of Putrescine concentration (Escherichia coli IAI1 [7]): 0.977 (inactive) | fold change of Putrescine concentration [8]: 1.02 (inactive) | fold change of Cadaverine concentration (Escherichia coli IAI1 [9]): 1.03 (inactive) | fold change of Cadaverine concentration [10]: 1 (inactive) | fold change of 2-Phenylethylamine concentration [11]: 0.956 (inactive)

COc1ccc(C(Cl)=C(c2ccc(OC)cc2)c2ccc(OC)cc2)cc1 [Chlorotrianisene] (20 µM)
growth [1]: 1.07 | growth (Escherichia coli IAI1 [2]): 0.924 | growth [3]: 0.946 | fold change of Histamine concentration [4]: 0.94 (inactive) | fold change of Tryptamine concentration [5]: 0.978 (inactive) | fold change of Tryptamine concentration [6]: 1.06 (inactive) | fold change of Putrescine concentration (Escherichia coli IAI1 [7]): 1.01 (inactive) | fold change of Putrescine concentration [8]: 0.998 (inactive) | fold change of Cadaverine concentration (Escherichia coli IAI1 [9]): 1 (inactive) | fold change of Cadaverine concentration [10]: 1 (inactive) | fold change of 2-Phenylethylamine concentration [11]: 1.07 (inactive)

CS(=O)(=O)Nc1ccc([N+](=O)[O-])cc1Oc1ccccc1 [Nimesulide] (20 µM)
growth [1]: 1.01 | growth (Escherichia coli IAI1 [2]): 0.991 | growth [3]: 1.03 | fold change of Histamine concentration [4]: 1.07 (inactive) | fold change of Tryptamine concentration [5]: 0.973 (inactive) | fold change of Tryptamine concentration [6]: 0.972 (inactive) | fold change of Putrescine concentration (Escherichia coli IAI1 [7]): 1.01 (inactive) | fold change of Putrescine concentration [8]: 1.01 (inactive) | fold change of Cadaverine concentration (Escherichia coli IAI1 [9]): 1 (inactive) | fold change of Cadaverine concentration [10]: 0.991 (inactive) | fold change of 2-Phenylethylamine concentration [11]: 0.905 (inactive)
